Source: PubChem BioAssay
The sample as a whole holds a higher share of hits than the screen did.
HT1080-NT tox = kills 2HG-producing HT-1080-NT fibrosarcoma cells | Potency, µM (series often up to 46.1 µM), without a hit: at the highest dose activity, negative = less viability, hits mostly cytotoxic | AID 686970 | hit rate 1.6% among 360,000 | HT-1080-NT fibrosarcoma viability, CellTiter-Glo ATP luminescence, 48 h;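 note: NT is the 2HG producing partner of a matched IDH1 knockdown line; potency is the fitted concentration of half-maximal effect; 0% = DMSO-treated cells and -100% = media-only wells without cells; nearly all actives have a fitted effect of over 55% in size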
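Toxicity toward the 2HG-producing NT line was scored as %Activity, normalised to DMSO and no-cell wells, from CellTiter-Glo luminescence after 48 hours' treatment.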
DT40 TDP1 no CPT = qHTS for Inhibitors of human tyrosyl-DNA phosphodiesterase 1 (TDP1): qHTS in cells in absence of CPT | DT40 Tdp1-/- hTDP1 cells, no CPT, ATP luminescence, 48 h | Potency, µM (top dose mostly 46.2 µM), without a hit: at the highest dose activity change, negative = growth inhibition, most hits filed as inhibitors | hit rate 15% among 420,000; note: potency is the fitted concentration of half-maximal effect; nearly all actives have a fitted effect of over 55% in size
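Growth kinetics read by CellTiter-Glo luminescence after ≥48 hr at 37 °C. Cells: DT40 Tdp1-/- stably carrying human TDP1, 400 per well, compound exposure in the absence of CPT (DMSO vehicle).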
HT1080 IDH1KD tx = HT-1080 IDH1 knockdown cell toxicity (counter line); HT-1080 IDH1 knockdown viability, ATP luminescence, 48 h; Potency, µM (series often up to 46.1 µM), without a hit: top-dose activity, negative = toxicity, usual class: cytotoxic; hit rate 2% among 360,000;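 note: potency is the fitted concentration of half-maximal effect; 0% = DMSO wells and -100% = cell-free medium wells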
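Luminescent ATP read-out (CellTiter-Glo, 10 min at room temperature) after 48 h compound exposure at 37 °C gave viability of IDH1-knockdown HT-1080 cells. Activity was normalised to DMSO and cell-free wells, then fitted as concentration-response curves.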
TDP1 cell CPT = growth inhibition of DT40 Tdp1-/-;hTDP1 cells with camptothecin (screen for TDP1 inhibitors); chicken DT40 Tdp1-/-;hTDP1 cells + 20 nM CPT, ATP luminescence, 48 h; Potency, µM (top dose mostly 46.2 µM), inactives show top-dose activity change, negative = growth inhibition, usual class: inhibitors; hit rate 12% among 420,000; AID 686979; note: potency is the fitted concentration of half-maximal effect; nearly all actives have a fitted effect of over 55% in size
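Chicken DT40 Tdp1-/- cells complemented with human TDP1, 400 cells/well, exposed to compounds plus 20 nM camptothecin for at least 48 h at 37 C; viability read as ATP content by CellTiter-Glo luminescence.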
ALOX12 inh = blocks human arachidonate 12S-lipoxygenase; P18054; purified 12hLO, xylenol orange hydroperoxide absorbance; Potency, µM (doses to about 108 µM), for inactives: top-dose activity change, negative = inhibition, usual class: inhibitors; hit rate 1.1% among 580,000; AID 1671190; note: potency is the fitted concentration of half-maximal effect
Target sequence (P18054 whole entry, looked up): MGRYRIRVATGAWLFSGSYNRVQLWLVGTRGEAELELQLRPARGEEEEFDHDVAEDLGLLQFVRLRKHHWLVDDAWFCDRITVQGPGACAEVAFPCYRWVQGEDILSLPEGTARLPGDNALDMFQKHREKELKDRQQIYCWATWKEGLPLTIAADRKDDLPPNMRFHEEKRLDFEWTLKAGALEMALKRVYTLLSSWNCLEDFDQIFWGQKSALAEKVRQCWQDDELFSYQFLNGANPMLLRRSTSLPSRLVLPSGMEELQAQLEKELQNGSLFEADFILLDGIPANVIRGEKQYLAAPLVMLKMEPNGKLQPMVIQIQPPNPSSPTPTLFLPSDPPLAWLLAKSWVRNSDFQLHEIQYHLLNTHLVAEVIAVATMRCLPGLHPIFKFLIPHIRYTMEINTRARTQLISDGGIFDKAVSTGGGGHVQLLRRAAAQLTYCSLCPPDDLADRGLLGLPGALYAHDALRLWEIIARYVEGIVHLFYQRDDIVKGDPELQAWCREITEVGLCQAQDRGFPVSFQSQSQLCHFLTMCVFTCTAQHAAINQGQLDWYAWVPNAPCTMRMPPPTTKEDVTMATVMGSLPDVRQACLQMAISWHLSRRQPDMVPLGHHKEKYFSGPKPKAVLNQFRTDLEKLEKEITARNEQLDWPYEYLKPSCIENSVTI
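Purified human 12hLO (150 nM final) in 25 mM Hepes, 0.01% Triton X-100, pH 7.0 was preincubated 15 min at room temperature with compound. Then 40 uM arachidonic acid was added, 30 min. Hydroperoxide was read by Fe-XO absorbance ratio 573/405 nm.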
IL-1B inflam inh = blocks inflammasome-driven IL-1 beta release; hit rate 4.7% among 360,000; activity change, % at 57.5 µM; AID 743279; THP-1 LPS/ATP IL-1B secretion, AlphaLISA, 16 h; stronger effect = lower value; in the data active = activity change below about -50%; inconclusive = mostly about -30% to -49%
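THP-1 cells pretreated 1 hr with compounds (up to 57.5 uM final), then stimulated with LPS (250 ng/mL final) plus ATP (1.25 mM final); secreted IL-1B measured by AlphaLISA after 16 hr, decreased signal indicating inhibition.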
Numbers without * were called inactive. Unless noted, calls come from the whole dose curve; as a rule, active = well fitted curve in the direction sought with a large enough effect; inconclusive = small, poorly fitted or top-dose-only effect, or another doubt; inactive = no such curve, though single readings can be large; an effect the other way counts as inactive or inconclusive. Unless noted, % is set by controls: 0 for no effect and ±100 for the full control effect.

How did CCCNC(=S)Nc1ccccc1 do in these assays?
HT1080-NT tox: 8%; DT40 TDP1 no CPT: 8%; HT1080 IDH1KD tx: 13%; TDP1 cell CPT: 10%; ALOX12 inh: -2%; IL-1B inflam inh: 21

How did COc1ccc(-c2nc3ccccc3c(=O)n2O)cc1 do in these assays?
HT1080-NT tox: inconclusive; DT40 TDP1 no CPT: 26%; HT1080 IDH1KD tx: inconclusive; TDP1 cell CPT: -14%; ALOX12 inh: 28%; IL-1B inflam inh: -22

How did Cc1ccc(-c2nnc3n2N=C(c2ccccc2)CS3)cc1 do in these assays?
HT1080-NT tox: 5%; DT40 TDP1 no CPT: -15%; HT1080 IDH1KD tx: 12%; TDP1 cell CPT: -20%; ALOX12 inh: 310%; IL-1B inflam inh: 40

What do the screens show for `CCOC(=O)c1cc(-c2ccc(N3CCOCC3)cc2)nn1-c1ccccc1C(=O)O`?
HT1080-NT tox: -3%; DT40 TDP1 no CPT: -26%; HT1080 IDH1KD tx: 1%; TDP1 cell CPT: -11%; ALOX12 inh: -4%; IL-1B inflam inh: -19

Results for COC(=O)c1[nH]c2cc(OC)c(OC)cc2c1/C=N/Nc1ccccc1 ?
HT1080-NT tox: -17%; DT40 TDP1 no CPT: 18µM*; HT1080 IDH1KD tx: -2%; TDP1 cell CPT: inconclusive; ALOX12 inh: inconclusive; IL-1B inflam inh: -13

What do the screens show for `O=C(CCc1nc(-c2ccccc2F)no1)NC1CCN(Cc2ccccc2)CC1`?
HT1080-NT tox: -3%; DT40 TDP1 no CPT: inconclusive; HT1080 IDH1KD tx: -4%; TDP1 cell CPT: inconclusive; ALOX12 inh: 4%; IL-1B inflam inh: -7

How did Cc1ccc([S+](=O)([O-])N2CCn3c(nn(-c4ccc(C(F)(F)F)cc4)c3=O)C2)cc1 do in these assays?
ALOX12 inh: 41%

What do the screens show for `Cc1ccc(NC(=O)c2ccc(NCCCN3CCOCC3)c([N+](=O)[O-])c2)cc1Cl`?
HT1080-NT tox: 18µM*; DT40 TDP1 no CPT: 21µM*; HT1080 IDH1KD tx: 18µM*; TDP1 cell CPT: inconclusive; ALOX12 inh: -30%; IL-1B inflam inh: -67*

How did CCOc1ccc(Cn2c(CNS(=O)(=O)c3ccc(Cl)s3)nc3cccnc32)cc1 do in these assays?
DT40 TDP1 no CPT: inconclusive; TDP1 cell CPT: 18µM*; ALOX12 inh: 0%

Results for O=C(COCc1cc(-c2cccs2)on1)N1CCN(c2ccc(F)cc2)CC1 ?
DT40 TDP1 no CPT: 15µM*; TDP1 cell CPT: 18µM*; ALOX12 inh: -18%

What do the screens show for `COc1cccc(Cn2c(=O)n(CC3CCC(C(=O)N4CCOCC4)CC3)c(=O)c3sccc32)c1` (centres undefined)?
DT40 TDP1 no CPT: 21µM*; TDP1 cell CPT: inconclusive; ALOX12 inh: 0%

Results for Cc1cccc(Nc2nnc(-c3ccc(C)c(S(=O)(=O)N4CCOCC4)c3)c3ccccc23)c1 ?
DT40 TDP1 no CPT: 6.5µM*; TDP1 cell CPT: 16µM*; ALOX12 inh: -9%

How did COc1cccc(NC(=O)CN(C)C(=O)c2cc(-c3ccco3)nc3ccccc23)c1 do in these assays?
HT1080-NT tox: -20%; DT40 TDP1 no CPT: 18µM*; HT1080 IDH1KD tx: -4%; TDP1 cell CPT: inconclusive; ALOX12 inh: inconclusive; IL-1B inflam inh: -6

What do the screens show for `CCOC(=O)c1nn(-c2ccccc2C)c(=O)c2c(N)scc12`?
HT1080-NT tox: -6%; DT40 TDP1 no CPT: inconclusive; HT1080 IDH1KD tx: -8%; TDP1 cell CPT: inconclusive; ALOX12 inh: inconclusive; IL-1B inflam inh: -8

What do the screens show for `COc1cc(C)ccc1OCCCOc1ccccc1Cl`?
HT1080-NT tox: 7%; DT40 TDP1 no CPT: inconclusive; HT1080 IDH1KD tx: 1%; TDP1 cell CPT: inconclusive; ALOX12 inh: 2%; IL-1B inflam inh: -16
